Screening data from PubChem BioAssay.
Most compounds without a hit are left out; they make up all but 1.2% or so of the library.
EPAC2 antag – qHTS for Antagonist of cAMP-regulated guanine nucleotide exchange factor 2 (EPAC2): primary screen; Potency, µM (series often up to 114 µM), without a hit: at the top dose activity, negative = inhibition, hits mostly inhibitors; Rap guanine nucleotide exchange factor 4 (Homo sapiens), Q8WZA2; EPAC2 GEF exchange of Rap1B-BODIPY-GDP, fluorescence; 360,000 tested, 0.18% active; further: on the % scale 0 is the no-effect control and ±100 the full control effect; nearly all actives have a fitted effect of over 45% in size
Target sequence (Q8WZA2 whole entry, looked up): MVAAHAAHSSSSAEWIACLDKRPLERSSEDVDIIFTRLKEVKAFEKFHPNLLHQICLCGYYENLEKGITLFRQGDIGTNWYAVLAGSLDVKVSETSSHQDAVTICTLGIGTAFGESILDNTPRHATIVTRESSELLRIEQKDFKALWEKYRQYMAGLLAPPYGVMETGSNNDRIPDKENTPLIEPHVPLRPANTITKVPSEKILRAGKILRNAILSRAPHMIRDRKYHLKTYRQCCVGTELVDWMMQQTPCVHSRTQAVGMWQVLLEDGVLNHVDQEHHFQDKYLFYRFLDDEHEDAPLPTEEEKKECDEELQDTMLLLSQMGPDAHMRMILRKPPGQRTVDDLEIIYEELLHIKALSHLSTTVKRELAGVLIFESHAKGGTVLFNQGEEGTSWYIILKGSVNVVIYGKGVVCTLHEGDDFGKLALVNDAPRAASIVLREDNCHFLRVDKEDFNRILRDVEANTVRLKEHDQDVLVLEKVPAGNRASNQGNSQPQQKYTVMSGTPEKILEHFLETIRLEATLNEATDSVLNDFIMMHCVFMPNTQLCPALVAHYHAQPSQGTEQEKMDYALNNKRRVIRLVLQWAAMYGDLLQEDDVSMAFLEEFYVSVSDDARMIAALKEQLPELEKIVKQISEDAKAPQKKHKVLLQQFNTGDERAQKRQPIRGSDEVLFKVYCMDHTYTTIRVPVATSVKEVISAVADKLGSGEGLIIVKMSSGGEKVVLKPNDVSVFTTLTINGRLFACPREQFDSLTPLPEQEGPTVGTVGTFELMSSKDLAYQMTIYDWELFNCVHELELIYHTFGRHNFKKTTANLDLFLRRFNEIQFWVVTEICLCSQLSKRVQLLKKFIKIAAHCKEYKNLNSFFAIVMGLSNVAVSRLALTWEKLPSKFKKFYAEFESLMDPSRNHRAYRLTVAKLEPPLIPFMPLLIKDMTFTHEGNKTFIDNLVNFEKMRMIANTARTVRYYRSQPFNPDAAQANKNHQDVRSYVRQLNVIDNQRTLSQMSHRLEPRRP
EPAC2 agonist – qHTS for Agonist of cAMP-regulated guanine nucleotide exchange factor 4 (EPAC2): primary screen. EPAC2 activation, biochemical qHTS; response scale: 100% = 6.5 mM cAMP response. Potency, µM (top dose mostly 154 µM), for inactives: top-dose activation, hits mostly activators. 360,000 tested, 0.079% active. Rap guanine nucleotide exchange factor 4 (Homo sapiens), Q8WZA2. AID 720711, 2013; further: nearly all actives have a fitted effect of over 50% in size
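Compounds were added across a concentration range to EPAC2 (100 nM), RAP1B-BODIPY-GDP (250 nM) and GDP (50 uM). After 5 min at room temperature, fluorescence was recorded at 5-min intervals for 30 min.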
USP1-UAF1 inh – Inhibitors of USP1/UAF1: Primary Screen; 390,000 tested, 0.23% active; Ubiquitin carboxyl-terminal hydrolase 1 (Homo sapiens), O94782; Potency, µM (doses to about 57.1 µM), for the others: at the highest dose activity change, negative = inhibition, hits mostly inhibitors; recombinant USP1/UAF1, Ub-Rhodamine cleavage fluorescence; AID 743255, 2014; further: on the % scale 0 is the no-effect control and ±100 the full control effect; nearly all actives have a fitted effect of over 60% in size
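Step one: compound is pinned into 1nM USP1/UAF1 in HEPES pH 7.8 buffer with TCEP. Step two: 15 min room-temperature incubation. Step three: Ub-Rho (150nM final) starts cleavage, tracked by fluorescence over six one-minute reads.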
EPAC1 agonist – qHTS for Agonist of cAMP-regulated guanine nucleotide exchange factor 3 (EPAC1): primary screen | Rap guanine nucleotide exchange factor 3 (Homo sapiens), O95398 | EPAC1 agonist qHTS, biochemical assay; response scale: 100% = response to 6.5 mM cAMP | Potency, µM (series often up to 154 µM), without a hit: at the top dose activation, usual class: activators | 360,000 tested, 0.073% active; further: nearly all actives have a fitted effect of over 60% in size
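Multi-concentration qHTS readout: loss of Rap1B-bound BODIPY-GDP fluorescence driven by 100 nM EPAC1 with excess GDP (50 uM), monitored kinetically at room temperature; agonist response expressed relative to 6.5 mM cAMP.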
VDR inh – Inhibitors of the vitamin D receptor (VDR): qHTS; 400,000 tested, 0.93% active; VDR-SRC2-3 peptide fluorescence polarization, 2 h; AID 504847, 2011; Potency, µM, for inactives: max response, negative = inhibition, hits mostly inhibitors; further: on the % scale 0 is the no-effect control and ±100 the full control effect
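Reagent solutions, kept cold and dark, are dispensed first; compounds are then pinned in at 23 nl, plates briefly spun, and incubated 2 h at ambient temperature. Inhibition of VDR–SRC2-3 peptide binding is read by fluorescence polarization.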
EPAC1 antagonist – qHTS for Antagonist of cAMP-regulated guanine nucleotide exchange factor 3 (EPAC1): primary screen; Rap guanine nucleotide exchange factor 3 (Homo sapiens), O95398; EPAC1 GEF assay, Rap1b-BODIPY-GDP exchange fluorescence; Potency, µM (doses to about 115 µM), inactives show at the highest dose activity change, negative = inhibition, most hits filed as inhibitors; 360,000 tested, 0.14% active;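 further: plate controls were vehicle for no effect and positive control for full effect; nearly all actives have a fitted effect of over 50% in size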
VDR confirm – qHTS for Inhibitors of the vitamin D receptor (VDR): Hit Validation in Primary Screen. VDR-coactivator inhibition assay, qHTS confirmation. 840 tested, 89% active. shares compounds with VDR inh. Potency, µM, hits mostly inhibitors
VDR FP fluor – qHTS for Inhibitors of the vitamin D receptor (VDR): Hit Validation using a Fluorescein Assay; shares compounds with VDR inh; VDR-coactivator binding, fluorescein fluorescence polarization; Potency, µM (titrated, usually from 57.1 µM), without a hit: at the top dose activity change, negative = inhibition, usual class: inhibitors; 840 tested, 48% active; AID 602200, 2012
VDR bla reporter – qHTS for Inhibitors of the vitamin D receptor (VDR): Hit Validation using a Beta-Lactamase Assay. shares compounds with VDR inh. VDR beta-lactamase reporter cells, FRET ratio; cells co-treated with VDR agonist LG190178. Potency, µM (highest dose often 46.1 µM), for inactives: at the highest dose activity change, negative = inhibition, hits mostly inhibitors. 840 tested, 23% active. AID 602202, 2012; further: on the % scale 0 is the no-effect control and ±100 the full control effect
VDR viability – qHTS for Inhibitors of the vitamin D receptor (VDR): Hit Validation using a Cytotoxicity Assay. shares compounds with VDR inh. cytotoxicity counter-screen, cell viability, qHTS. Potency, µM (series often up to 48.3 µM), without a hit: at the top dose activity change, negative = cytotoxicity, actives largely listed as cytotoxic. 840 tested, 18% active;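 further: plate controls were DMSO for no effect and high-concentration cycloheximide for full effect; nearly all actives have a fitted effect of over 75% in size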
Numbers without * were called inactive; i = inactive; u = inconclusive; x = no result given. The call rests on the fitted dose curve; in most records, active means well fitted curve in the direction sought with a large enough effect; inconclusive means small, poorly fitted or top-dose-only effect, or another doubt; inactive means no such curve, though single readings can be large; an effect the other way counts as inactive or inconclusive. Potency means the concentration at half of the fitted maximal effect.

SMILES	EPAC2 antag	EPAC2 agonist	USP1-UAF1 inh	EPAC1 agonist	VDR inh	EPAC1 antagonist	VDR confirm	VDR FP fluor	VDR bla reporter	VDR viability
CN(C)S(=O)(=O)c1ccc(C(=O)/C=C/c2cccnc2)cc1	20%	1%	-15%	-11%	20µM*	-7%	u	u	21%	u
COc1ccc2[nH]cc(CCNc3ccnc(-c4ccccc4Cl)n3)c2c1	x	x	x	x	-19%	x	x	x	x	x
COc1ccc(-c2nn(-c3ccc(F)cc3F)c3c2cnc2ccc(F)cc23)cc1	x	x	-27%	x	4%	x	x	x	x	x
O=C(c1cccs1)c1no[n+]([O-])c1C(=O)c1cccs1	12%	9%	-16%	-2%	45µM*	u	6.3*	3.5µM*	2.6µM*	3µM*
O=C(N/N=C/c1ccc(N2CCOCC2)o1)c1ccccc1[N+](=O)[O-]	-1%	2%	-8%	6%	u	6%	x	x	x	x
O=C(CCS(=O)(=O)c1nc(-c2cccs2)cc(C(F)(F)F)n1)Nc1cc(Br)ccc1O	x	x	-4%	x	11µM*	x	3.2*	3.5µM*	-1%	u
CCOc1ccccc1NC(=O)c1nc(S(=O)(=O)Cc2cccc(C)c2)ncc1Cl	u	3%	-3%	1%	16µM*	-2%	8.4*	u	3.3µM*	7.3µM*
CCOC(=O)c1c(-c2ccc(C)s2)csc1N	u	15%	-6%	6%	79µM*	-27%	19*	11µM*	11%	23%
COc1ccc(C(=O)/C=C/C(=O)N(CC(=O)NC2CCCCC2)Cc2ccccc2OC)c(O)c1	-5%	-7%	-22%	3%	u	-14%	x	x	x	x
CC[C@H](C)[C@H](N)C(=O)N[C@@H](CCCNC(=N)N)C(=O)N[C@@H](CCC(N)=O)C(=O)NCC(=O)N1CCC[C@H]1C(=O)N[C@@H](CCCCN)C(=O)N[C@@H](CCC(=O)O)C(=O)N1CCC[C@H]1C(=O)N[C@@H](Cc1ccccc1)C(=O)N[C@@H](CCCNC(=N)N)C(=O)N[C@@H](CC(=O)O)C(=O)N[C@@H](Cc1ccc(O)cc1)C(=O)N[C@H](C(=O)N[C@@H](CC(=O)O)C(=O)N[C@@H](CCCNC(=N)N)C(=O)N[C@@H](Cc1ccccc1)C(=O)N[C@@H](Cc1ccc(O)cc1)C(=O)N[C@@H](CCCCN)C(=O)N[C@H](C(=O)N[C@@H](CC(C)C)C(=O)O)[C@@H](C)O)C(C)C	x	x	x	x	3%	x	x	x	x	x
COc1ccccc1N1CCN(c2ccc3c(c2)S(=O)(=O)c2cccc(C(=O)NCc4ccc(F)cc4)c2C3=O)CC1	-11%	0%	-2%	6%	x	-8%	x	x	x	x
CCC(C)[C@@H](NC(=O)OC(C)(C)C)c1nnc(S(=O)(=O)Cc2cccc(C)c2)o1 (stereo partly specified)	-2%	-1%	-16%	3%	25µM*	0%	4.7*	u	u	u
CC(=O)c1ccc(-c2ccc(C3C4C=CCCC4(C)C(=O)N3Cc3ccccc3)c(F)c2)cc1 (stereo unspecified)	x	x	x	x	-12%	x	x	x	x	x
O=[N+]([O-])c1ccc(C2=Nn3c(Cn4nnc5ccccc54)nnc3SC2)cc1	2%	8%	-6%	-6%	u	-15%	u	8.9µM*	-1%	u
NC(=S)NS(=O)(=O)c1ccc(N)cc1	x	x	x	x	-14%	x	x	x	x	x
O=C1c2ccccc2S(=O)(=O)c2cc(N3CCN(C(=O)c4ccccc4)CC3)ccc21	51%	-10%	-16%	-2%	3%	1%	x	x	x	x
Cc1cc(C)c2nc(N3CCCC(C(=O)NCc4ccccc4F)C3)sc2c1 (stereo unspecified)	x	x	-12%	x	-23%	x	x	x	x	x
O=C(NCc1ccc2c(c1)OCO2)c1nc(S(=O)(=O)Cc2ccccc2)ncc1Cl	3%	3%	-5%	-3%	22µM*	u	9.5*	u	18µM*	u
COc1cc(/C=C/C(=O)c2ccc(F)cc2)cc(OC)c1OC	8%	0%	-17%	-3%	32µM*	-6%	21*	u	u	u
COc1cc(/C=C2/C(=O)c3cccc([N+](=O)[O-])c3C2=O)c(Br)cc1O	-5%	-3%	u	-3%	20µM*	40µM*	7.5*	3.2µM*	u	u
CCOC(=O)c1c(NC(=O)c2ccco2)n(C2CCCCC2)c2nc3ccccc3nc12	-6%	-2%	16µM*	1%	u	-9%	3.2*	u	-20%	-7%
C[C@]12CCC(=O)C=C1CC[C@@H]1[C@@H]2[C@@H](O)C[C@@]2(C)[C@H]1CC[C@]2(O)C(=O)COP(=O)(O)O	x	x	x	x	0%	x	x	x	x	x
Cc1cccc(/C=C/C(=O)c2ccc([N+](=O)[O-])o2)c1	-2%	-1%	u	-21%	8.9µM*	-3%	1.1*	1.3µM*	5.2µM*	u
CCCCC(=O)N1C/C=C\C(c2ccc(OC)cc2)N(Cc2ccc(F)cc2)C(=O)C1Cc1ccccc1 (stereo unspecified)	x	x	x	x	-7%	x	x	x	x	x
COc1ccc(/C=C2\SC(=O)NC2=S)cc1OC	-9%	4%	-21%	14%	10µM*	-20%	3*	24%	21%	-12%
O=C(NCCc1ccc(F)cc1)c1cccc2c1C(=O)c1ccc(N3CCC(Cc4ccccc4)CC3)cc1S2(=O)=O	u	-37%	i	-134%	-15%	94%	x	x	x	x
COc1ccc(-c2nc3cnc(Oc4cccc(Cl)c4)nc3n(CCC#N)c2=O)cc1	x	x	x	x	2%	x	x	x	x	x
Cc1ccc(C(=O)Oc2oc(-c3ccco3)nc2C=Nc2ccc(Cl)cc2)cc1	-4%	0%	-8%	3%	50µM*	-11%	11*	u	-4%	1%
CCCN1CCC(=O)N(C(CSc2ccc(C)cc2)CC(C)C)CC1 (stereo unspecified)	x	x	x	x	-19%	x	x	x	x	x
CS(=O)(=O)c1ccc(S(=O)CC(=O)Oc2ccc(Cl)cc2)c([N+](=O)[O-])c1 (stereo unspecified)	14%	9%	-21%	-3%	3.5µM*	-22%	2.5*	1.6µM*	18µM*	u
